This is part of a sample that, as a whole, favours compounds with a hit. Of some 79,000 tested, about 15% had one in any assay. A number with no mark means an inactive call. The source made the active and inactive calls. No stated cut-off is given here; in the data, active means growth inhibition above about 70%; inactive means the rest.
Legend:
[1] = NCI Yeast Anticancer Drug Screen. Data for the rad50 strain (AID 155);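 further: 0% = growth of vehicle-only cultures of the same strain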; conditions: S. cerevisiae rad50 strain growth inhibition; at 50.0 µM; hits give high values
How it was run: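 Readout: growth inhibition relative to vehicle-treated cultures. Compound exposure was carried out in a genetically defined yeast strain deficient in DNA damage repair.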

[2] = NCI Yeast Anticancer Drug Screen. Data for the mec2-1 strain (AID 157); conditions: S. cerevisiae mec2-1 strain, at 50.0 µM, hits give high values
How it was run: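 Growth inhibition is read against vehicle-treated controls after compound exposure of the mec2-1 yeast strain, which is defective in DNA damage repair or cell cycle control.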

[3] = NCI Yeast Anticancer Drug Screen. Data for the sgs1 mgt1 strain (AID 161);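 further: 0% = growth of cultures given vehicle only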; conditions: S. cerevisiae sgs1 mgt1 strain, at 50.0 µM, hits give high values
How it was run: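 Growth of a repair-deficient yeast mutant was monitored after compound treatment and expressed as inhibition relative to vehicle-treated cultures.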

[4] = NCI Yeast Anticancer Drug Screen. Data for the cln2 rad14 strain (AID 165);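 further: 0% = growth equal to vehicle treated cultures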; conditions: S. cerevisiae cln2 rad14 strain, at 50.0 µM, hits give high values
How it was run: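 Growth inhibition, relative to vehicle-treated controls, is the read-out. The test organism is a yeast strain with defined genetic alterations, cln2 rad14.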

[5] = NCI Yeast Anticancer Drug Screen. Data for the bub3 strain (AID 167); conditions: S. cerevisiae bub3 mutant strain, at 50.0 µM, hits give high values
How it was run: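 Readout: yeast growth inhibition, expressed relative to vehicle-only wells. The test organism is a mutant strain from a panel with lesions in DNA repair or checkpoint genes.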

[6] = NCI Yeast Anticancer Drug Screen. Data for the mlh1 rad18 strain (AID 175); conditions: S. cerevisiae mlh1 rad18 strain growth inhibition; at 50.0 µM; hits give high values
How it was run: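 Cells of a genetically altered yeast strain, deficient in DNA damage repair, were treated with compound. Their growth was then compared with that of vehicle-treated cultures to give inhibition.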

Structure (SMILES): COc1ccc2[nH]c(=O)ccc2c1
- growth inhibition [1]: 1.6%
- growth inhibition [2]: 0.35%
- growth inhibition [3]: -2.3%
- growth inhibition [4]: -0.5%
- growth inhibition [5]: 12.7%
- growth inhibition [6]: -2.95%

Structure (SMILES): Cc1cc2c(cc1C)NC1=C(N2)OC(c2ccc(C3OC4=C(Nc5cc(C)c(C)cc5N4)C3=O)cc2)C1=O (stereo not drawn)
- growth inhibition [1]: 32.2%
- growth inhibition [2]: 14.8%
- growth inhibition [3]: 9.95%
- growth inhibition [4]: 16.5%
- growth inhibition [5]: 0.75%
- growth inhibition [6]: 29.6%

Structure (SMILES): COc1ccc(C(CC(=O)c2ccccc2)SCCN2CCOCC2)cc1 (stereo not drawn)
- growth inhibition [1]: 4.25%
- growth inhibition [2]: 0.85%
- growth inhibition [3]: 5.2%
- growth inhibition [4]: -43.6%
- growth inhibition [5]: 53.5%
- growth inhibition [6]: 3.6%

Structure (SMILES): CSc1nc(NC2OC(CO)C(O)C(O)C2O)c(I)c(=O)n1C (stereo not drawn)
- growth inhibition [1]: 3.15%
- growth inhibition [2]: 1.85%
- growth inhibition [3]: -5.3%
- growth inhibition [4]: -6.25%
- growth inhibition [5]: -1.75%
- growth inhibition [6]: 27.7%

Structure (SMILES): CC(=O)OC1CC1(Br)Br (stereo not drawn)
- growth inhibition [1]: 6.3%
- growth inhibition [2]: -15.8%
- growth inhibition [3]: 18.6%
- growth inhibition [4]: -37.8%
- growth inhibition [5]: 6.5%
- growth inhibition [6]: 5.2%

Structure (SMILES): CSCCC(N)C(=O)NCCNc1ccc(NCCNC(=O)C(N)CCSC)c2c1C(=O)c1ccccc1C2=O (stereo not drawn)
- growth inhibition [1]: -8.05%
- growth inhibition [2]: -0.9%
- growth inhibition [3]: -29%
- growth inhibition [4]: -0.5%
- growth inhibition [5]: -30.4%
- growth inhibition [6]: -44.4%

Structure (SMILES): CCN=C(N(CC)CC)N(CC)CC
- growth inhibition [1]: -12.1%
- growth inhibition [2]: 10.2%
- growth inhibition [3]: 2.95%
- growth inhibition [4]: -24.4%
- growth inhibition [5]: 62.7%
- growth inhibition [6]: 4.3%

Structure (SMILES): CCOC(=O)c1cc(-c2ccccc2)nc2nc(N)ccc12
- growth inhibition [1]: 15.2%
- growth inhibition [2]: -3.15%
- growth inhibition [3]: 5.65%
- growth inhibition [4]: 9.05%
- growth inhibition [5]: 13.2%
- growth inhibition [6]: 15.2%

Structure (SMILES): CC(=O)Nc1c(F)c(F)c(F)c(F)c1F
- growth inhibition [1]: 20.1%
- growth inhibition [2]: 2.2%
- growth inhibition [3]: -11.7%
- growth inhibition [4]: -35%
- growth inhibition [5]: 14.3%
- growth inhibition [6]: -13.1%

Structure (SMILES): Cc1ccc(/C=C/c2ccc3ccccc3c2)cc1
- growth inhibition [1]: -6.6%
- growth inhibition [2]: -9.3%
- growth inhibition [3]: 9.05%
- growth inhibition [4]: -14.6%
- growth inhibition [5]: -4.8%
- growth inhibition [6]: -3.85%

Structure (SMILES): C[n+]1cccc2cc(Br)ccc21
- growth inhibition [1]: -5.3%
- growth inhibition [2]: -8.6%
- growth inhibition [3]: -13.2%
- growth inhibition [4]: 9.7%
- growth inhibition [5]: 11.6%
- growth inhibition [6]: -15.5%

Structure (SMILES): CCOC(=O)CCOc1ccccc1
- growth inhibition [1]: 8%
- growth inhibition [2]: 9.1%
- growth inhibition [3]: 8.45%
- growth inhibition [4]: 3.8%
- growth inhibition [5]: -0.85%
- growth inhibition [6]: 22.8%

Structure (SMILES): Cc1cc(C)nc(N(C)CCN2CCCCC2)c1
- growth inhibition [1]: -6.5%
- growth inhibition [2]: -3.1%
- growth inhibition [3]: 3.4%
- growth inhibition [4]: -25.1%
- growth inhibition [5]: 5.45%
- growth inhibition [6]: -5.85%

Structure (SMILES): O=c1n(-c2ccccc2)c(=O)n2n1C1C3C4C5C1C5C2C43 (stereo not drawn)
- growth inhibition [1]: -8.4%
- growth inhibition [2]: 8.95%
- growth inhibition [3]: 12.3%
- growth inhibition [4]: 5.85%
- growth inhibition [5]: 5%
- growth inhibition [6]: 12.8%

Structure (SMILES): CC(C)=CCNc1ncnc2c1ncn2CCC(=O)OC(C)(C)C
- growth inhibition [1]: -9.75%
- growth inhibition [2]: -3.2%
- growth inhibition [3]: -3.7%
- growth inhibition [4]: -15.9%
- growth inhibition [5]: 10.1%
- growth inhibition [6]: 1.55%

Structure (SMILES): CCc1ccc2c(c1)/C(=N\NC(N)=O)CCC2
- growth inhibition [1]: -11.2%
- growth inhibition [2]: 13.5%
- growth inhibition [3]: -12.8%
- growth inhibition [4]: -7.6%
- growth inhibition [5]: 9.8%
- growth inhibition [6]: -9.5%

Structure (SMILES): CCOC(=O)c1c(NCCO)c(-c2ccccc2)c(=O)n2c1[nH]c1ccccc12
- growth inhibition [1]: 2.1%
- growth inhibition [2]: 6.6%
- growth inhibition [3]: 4.8%
- growth inhibition [4]: -1%
- growth inhibition [5]: -0.9%
- growth inhibition [6]: 14.9%

Structure (SMILES): Cc1cc(Cc2c(F)c(F)c(C(c3cc(C)no3)c3c(F)c(F)c(F)c(F)c3F)c(F)c2F)on1 (stereo not drawn)
- growth inhibition [1]: -7.55%
- growth inhibition [2]: -37.9%
- growth inhibition [3]: 5.8%
- growth inhibition [4]: -58.8%
- growth inhibition [5]: -26.1%
- growth inhibition [6]: -8.3%

Structure (SMILES): CCCCN(CCCC)CC(O)c1cc(-c2ccc(Cl)c(Cl)c2)nc2c(Cl)cc(Cl)cc12 (stereo not drawn)
- growth inhibition [1]: 28.3%
- growth inhibition [2]: 31.1%
- growth inhibition [3]: -15.7%
- growth inhibition [4]: 11.6%
- growth inhibition [5]: -15.5%
- growth inhibition [6]: -11.8%

Structure (SMILES): CSc1ncnc2c1ccn2C1OC(COP(=O)(O)O)C(O)C1O (stereo not drawn)
- growth inhibition [1]: 21.8%
- growth inhibition [2]: -1.35%
- growth inhibition [3]: -3.4%
- growth inhibition [4]: -2.45%
- growth inhibition [5]: -37%
- growth inhibition [6]: -2.15%

Structure (SMILES): CCc1nc(N)nc(N)c1-c1ccc(OC)c(N)c1
- growth inhibition [1]: 22.4%
- growth inhibition [2]: 28.1%
- growth inhibition [3]: 22.6%
- growth inhibition [4]: 35.7%
- growth inhibition [5]: 13.6%
- growth inhibition [6]: 43.4%

Structure (SMILES): Cc1cc2c(=O)cc(-c3ccc(O)cc3)oc2c(C(=O)O)c1C
- growth inhibition [1]: 2.7%
- growth inhibition [2]: -4.45%
- growth inhibition [3]: 14.3%
- growth inhibition [4]: 24.8%
- growth inhibition [5]: 0.6%
- growth inhibition [6]: 4.4%

Structure (SMILES): O=C1c2cccc3c(Br)ccc(c23)C(=O)N1C1CCCCCCCCCCC1
- growth inhibition [1]: 99.2% (active)
- growth inhibition [2]: 99.5% (active)
- growth inhibition [3]: 99.5% (active)
- growth inhibition [4]: 98.5% (active)
- growth inhibition [5]: 99.2% (active)
- growth inhibition [6]: 99.5% (active)

Structure (SMILES): N=c1nnc2ccc(Cl)cc2n1O
- growth inhibition [1]: 64.5%
- growth inhibition [2]: 4.7%
- growth inhibition [3]: 15.6%
- growth inhibition [4]: 9.65%
- growth inhibition [5]: -1.85%
- growth inhibition [6]: -5.25%

Structure (SMILES): CCOC(=O)CC(=O)C(=O)NNC1=NCCCN1
- growth inhibition [1]: 7.25%
- growth inhibition [2]: -5.35%
- growth inhibition [3]: -20.1%
- growth inhibition [4]: 14.2%
- growth inhibition [5]: 2.3%
- growth inhibition [6]: 0.45%

Structure (SMILES): Cc1ccc(-c2n[nH]c(=O)n2N)cc1
- growth inhibition [1]: 3.5%
- growth inhibition [2]: -23%
- growth inhibition [3]: 0.85%
- growth inhibition [4]: 5.45%
- growth inhibition [5]: 0.45%
- growth inhibition [6]: 7.25%

Structure (SMILES): CCOC(=O)c1ccc([N+](=O)[O-])cc1
- growth inhibition [1]: -9.55%
- growth inhibition [2]: -12%
- growth inhibition [3]: -17.4%
- growth inhibition [4]: -29.2%
- growth inhibition [5]: -18.6%
- growth inhibition [6]: 21.1%

Structure (SMILES): CC(=O)Nc1cccc([N+](=O)[O-])c1
- growth inhibition [1]: 8.25%
- growth inhibition [2]: -10.3%
- growth inhibition [3]: 8.65%
- growth inhibition [4]: -7.85%
- growth inhibition [5]: -2.7%
- growth inhibition [6]: -19.6%

Structure (SMILES): O=S(=O)(Nc1cccc(F)c1)c1ccc(F)cc1
- growth inhibition [1]: -12.5%
- growth inhibition [2]: -10.4%
- growth inhibition [3]: -3.6%
- growth inhibition [4]: 0.3%
- growth inhibition [5]: -9.95%
- growth inhibition [6]: 11.6%

Structure (SMILES): C[Si](C)(C)COC(N)=O
- growth inhibition [1]: -5.5%
- growth inhibition [2]: 10.8%
- growth inhibition [3]: -12.4%
- growth inhibition [4]: 8.1%
- growth inhibition [5]: 9.4%
- growth inhibition [6]: 0.45%

Structure (SMILES): O=C(O)c1cc(C2CC2)nc2ccccc12
- growth inhibition [1]: -1%
- growth inhibition [2]: 1.6%
- growth inhibition [3]: 0.55%
- growth inhibition [4]: -0.95%
- growth inhibition [5]: -14.6%
- growth inhibition [6]: 24.6%

Structure (SMILES): Cc1cc(Cl)c(C)c(C)c1O
- growth inhibition [1]: 22.6%
- growth inhibition [2]: 5.45%
- growth inhibition [3]: -20.2%
- growth inhibition [4]: 16.6%
- growth inhibition [5]: 1.25%
- growth inhibition [6]: 21.4%

Structure (SMILES): COC1=C(C(=O)c2ccc(OC)c(OC)c2)COC1=O
- growth inhibition [1]: -8.4%
- growth inhibition [2]: -13.3%
- growth inhibition [3]: -4.5%
- growth inhibition [4]: -4.4%
- growth inhibition [5]: 31.4%
- growth inhibition [6]: 7.15%

Structure (SMILES): C=C1CC(C)(COc2ccc3c(C)cc(=O)oc3c2)OC1=O (stereo not drawn)
- growth inhibition [1]: 52.9%
- growth inhibition [2]: 46.1%
- growth inhibition [3]: 47.8%
- growth inhibition [4]: 48.5%
- growth inhibition [5]: 20.4%
- growth inhibition [6]: 54.5%

Structure (SMILES): O=C(O)CCC1CCCO1 (stereo not drawn)
- growth inhibition [1]: -5.4%
- growth inhibition [2]: -9.35%
- growth inhibition [3]: -9.3%
- growth inhibition [4]: 10.2%
- growth inhibition [5]: 15.3%
- growth inhibition [6]: -0.6%

Structure (SMILES): O=C(Nc1ccc(Cl)cc1[N+](=O)[O-])Oc1ccc(C(=O)OCc2ccccc2)cc1
- growth inhibition [1]: 76.3% (active)
- growth inhibition [2]: 75.1% (active)
- growth inhibition [3]: 71.5% (active)
- growth inhibition [4]: 48.5%
- growth inhibition [5]: 84.2% (active)
- growth inhibition [6]: 78.1% (active)

Structure (SMILES): Cc1ccc(NC(=O)Nc2ccc(Cl)c(Cl)c2)c(C)c1
- growth inhibition [1]: -6.05%
- growth inhibition [2]: 11.2%
- growth inhibition [3]: -1.75%
- growth inhibition [4]: -16.6%
- growth inhibition [5]: -4.2%
- growth inhibition [6]: -20.9%

Structure (SMILES): CC(=O)OC[C@@]12CC[C@H]3C(C)(C)CCC[C@]3(C)[C@H]1C[C@@H](C1=CC(=O)O[C@H]1O)O2
- growth inhibition [1]: 86.6% (active)
- growth inhibition [2]: 91.8% (active)
- growth inhibition [3]: 91.5% (active)
- growth inhibition [4]: 91.5% (active)
- growth inhibition [5]: 89.4% (active)
- growth inhibition [6]: 90% (active)
